From PubChem BioAssay AID504734 (The Scripps Research Institute Molecular Screening Center, 2011) come the findings set out here.

Each structure is given as a SMILES string. About 730 (0.21%) of roughly 340,000 compounds were called active. Only a selection was taken, and actives are over-represented in it overall. Unmarked numbers belong to inactive results.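 How the source made its calls: active means inhibition above the mean over all tested compounds plus 3 SD (cut at about 21% in these data); inactive means the rest.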

The target in the assay is Toll-like receptor 9 (Homo sapiens) + Myeloid differentiation primary response protein MyD88 (Homo sapiens) (UniProt Q9NR96+Q99836). The experiment in a line: inhibitors of TLR9-MyD88 association in cells, primary screen, cell-based, CHO, BLA complementation, fluorescence (AID 504734).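 Further: 0% = DMSO only wells and 100% = clavulanate BLA inhibitor control wells.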 To be noted: CHO BLA complementation TLR9-MyD88, CCF4 FRET ratio; at 4.98 µM; hits give high values.
Sequence of Toll-like receptor 9 (Homo sapiens) + Myeloid differentiation primary response protein MyD88 (Homo sapiens) (Q99836 whole entry, looked up): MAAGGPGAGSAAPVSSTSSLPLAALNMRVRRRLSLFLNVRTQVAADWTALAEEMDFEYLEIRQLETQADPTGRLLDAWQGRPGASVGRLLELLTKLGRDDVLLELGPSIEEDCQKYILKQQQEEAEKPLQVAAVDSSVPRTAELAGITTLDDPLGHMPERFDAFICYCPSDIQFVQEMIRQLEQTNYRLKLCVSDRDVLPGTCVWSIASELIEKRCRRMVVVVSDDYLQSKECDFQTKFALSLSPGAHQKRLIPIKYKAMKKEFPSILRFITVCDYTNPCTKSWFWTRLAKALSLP
Sequence of Toll-like receptor 9 (Homo sapiens) + Myeloid differentiation primary response protein MyD88 (Homo sapiens) (Q9NR96 whole entry, looked up): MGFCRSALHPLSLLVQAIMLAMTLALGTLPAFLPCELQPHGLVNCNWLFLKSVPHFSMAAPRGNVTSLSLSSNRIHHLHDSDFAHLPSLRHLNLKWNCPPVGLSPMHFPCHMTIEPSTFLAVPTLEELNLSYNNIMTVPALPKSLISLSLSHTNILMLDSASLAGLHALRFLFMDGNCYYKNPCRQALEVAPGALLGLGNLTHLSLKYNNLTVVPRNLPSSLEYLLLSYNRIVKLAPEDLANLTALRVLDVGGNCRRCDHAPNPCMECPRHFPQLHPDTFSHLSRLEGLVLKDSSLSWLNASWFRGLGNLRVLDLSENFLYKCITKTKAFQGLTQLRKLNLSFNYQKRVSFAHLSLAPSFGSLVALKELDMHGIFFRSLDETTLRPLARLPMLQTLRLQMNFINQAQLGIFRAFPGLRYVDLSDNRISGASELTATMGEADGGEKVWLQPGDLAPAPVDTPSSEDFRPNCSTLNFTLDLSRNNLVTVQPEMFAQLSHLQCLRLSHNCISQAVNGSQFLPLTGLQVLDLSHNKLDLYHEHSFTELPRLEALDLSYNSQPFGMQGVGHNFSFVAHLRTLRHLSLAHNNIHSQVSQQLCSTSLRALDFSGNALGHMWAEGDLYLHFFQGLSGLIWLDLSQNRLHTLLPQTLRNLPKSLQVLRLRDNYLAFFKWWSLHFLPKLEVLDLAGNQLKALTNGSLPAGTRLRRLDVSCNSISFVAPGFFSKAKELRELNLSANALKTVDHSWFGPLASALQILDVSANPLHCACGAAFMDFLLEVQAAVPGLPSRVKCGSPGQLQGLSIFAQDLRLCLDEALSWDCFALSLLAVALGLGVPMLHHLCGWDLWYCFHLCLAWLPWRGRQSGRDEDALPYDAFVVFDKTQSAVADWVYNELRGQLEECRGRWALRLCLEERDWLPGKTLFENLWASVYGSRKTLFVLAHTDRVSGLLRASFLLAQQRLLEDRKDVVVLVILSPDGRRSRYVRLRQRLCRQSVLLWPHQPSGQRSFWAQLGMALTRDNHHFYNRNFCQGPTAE
On to `Fc1ccc(N2N=C(c3cccs3)CC2c2ccco2)c(F)c1` (stereo not given), for which the inhibition was 1.6%.

In the case of `CC1=C(C(=O)OC2CCCCC2)C(c2cccnc2)n2ncnc2N1` (stereo not given), the inhibition is -0.13%.

With `CCN1CCCC1CNC(=O)c1ccc2c(c1)NC(=O)/C(=C\c1ccccc1F)S2` (stereo not given), the inhibition was 5.07%.

On to `O=C(O)c1ccccc1Cc1ccc(F)c2ccccc12`, for which the inhibition was 0.89%.

`CN1CCN(c2ccc(NC(=O)c3ccc4c(c3)[nH]c(=O)n4Cc3ccc(F)cc3)cc2)CC1`: the inhibition is 5.07%.

In the case of `CC1(C)CC(=O)NC=C(c2ccccc2)C1`, the inhibition was -4.24%.

Regarding `CCN(C(=O)Nc1cccc2ccccc12)c1ccccc1`, the inhibition is -15.1%.

With `Cc1cccc(S(=O)(=O)N(C)C[C@@H]2OCc3cnnn3CCCC(=O)N([C@H](C)CO)C[C@@H]2C)c1`, the inhibition is -11.3%.

As to `O=C(Nc1ccc2ccccc2c1)Nc1ccc2snnc2c1`, the inhibition was 22.2% (active).

On to `CC1CC(C)CN(S(=O)(=O)c2cccc(C(=O)N3C(=O)c4cccc(N)c4C3=O)c2)C1` (stereo not given), for which the inhibition is -15.2%.

As for `O=C(Nc1cccc2ccccc12)NC1CC1`, the inhibition was 2.15%.

Take `O=C(CNC(=O)c1ccc(-c2ccccc2)cc1)OCc1ccc(Cl)cc1`: the inhibition is -3.72%.

As to `Cc1ccc(-c2ccc(CN3C(C(C)C)C(=O)N(Cc4cn(CCC5OCCCO5)nn4)CCS3(=O)=O)cc2)cc1` (stereo not given), the inhibition was -5.52%.

As for `COc1ccc(N)cc1NC(=O)CN1CCOCC1`, the inhibition was 3.79%.

Take `COc1ccc(CCNC(=O)CN(c2ccccc2)S(=O)(=O)c2ccccc2)cc1`: the inhibition is 0.66%.

For the compound `CS(=O)(=O)c1sc2nc(-c3ccccc3)cc(-c3ccccc3)c2c1N`, the inhibition was 21.5% (active).

On to `Brc1ccc(C2=CC(c3ccco3)n3ncnc3N2)cc1` (stereo not given), for which the inhibition is 30.4% (active).

Turning to `CCN(CC)C(=O)C(C)N1c2cccc3cccc(c23)S1(=O)=O` (stereo not given), the inhibition is 4.23%.

Take `CCCCCCn1c(=O)n2n(c1=O)C[C@]1(OC(=O)NCc3ccc(OC)c(OC)c3)CN(S(=O)(=O)c3ccc(C)cc3)C[C@]1(O)C2`: the inhibition is -2.87%.

As to `COc1cc(/C=C(\C#N)c2nc3c(s2)CC(C)CC3)ccc1O` (stereo not given), the inhibition was 21.5% (active).

On to `S=C(NN=Cc1ccccn1)Nc1ccccn1`, for which the inhibition was 10.2%.

As for `Cc1cc([N+](=O)[O-])ccc1NCc1cccc([N+](=O)[O-])c1`, the inhibition was -1.82%.

Take `CN1OC[C@@H]2CN(S(=O)(=O)c3cccc(C(F)(F)F)c3)[C@H](c3ccc(-c4cc5ccccc5o4)cc3)C[C@@H]21`: the inhibition was -0.31%.

Regarding `Cc1ccc(S(=O)(=O)N2C[C@]3(O)C[C@@H]4C(=O)N(c5ccccc5)C(=O)[C@@H]4C[C@]3(OC(=O)NC3CC3)C2)cc1`, the inhibition was -0.67%.

`N#CCCN(C(=O)Nc1ccc(Cl)c(Cl)c1)C1CCCCC1`: the inhibition was 8.97%.
